The campaign covered roughly 190,000 compounds. About 810 (0.43%) were called active. Rule as the data show it: active = inhibition above about 50%; inactive = the rest. For the sample, actives were picked, then their nearest neighbours and some compounds at random.
What follows are compounds tested against Mannose-6-phosphate isomerase (Homo sapiens) (UniProt P34949) (assay: inhibitors of human PMI, primary screen, biochemical, fluorescence intensity, coupled assay (AID 1209;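 also: plate controls were DMSO vehicle for no effect and wells lacking substrate for full effect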)). Settings: purified PMI enzyme, at 20 µM, stronger effect = higher value.
Chain of Mannose-6-phosphate isomerase (Homo sapiens) (P34949 whole entry, looked up): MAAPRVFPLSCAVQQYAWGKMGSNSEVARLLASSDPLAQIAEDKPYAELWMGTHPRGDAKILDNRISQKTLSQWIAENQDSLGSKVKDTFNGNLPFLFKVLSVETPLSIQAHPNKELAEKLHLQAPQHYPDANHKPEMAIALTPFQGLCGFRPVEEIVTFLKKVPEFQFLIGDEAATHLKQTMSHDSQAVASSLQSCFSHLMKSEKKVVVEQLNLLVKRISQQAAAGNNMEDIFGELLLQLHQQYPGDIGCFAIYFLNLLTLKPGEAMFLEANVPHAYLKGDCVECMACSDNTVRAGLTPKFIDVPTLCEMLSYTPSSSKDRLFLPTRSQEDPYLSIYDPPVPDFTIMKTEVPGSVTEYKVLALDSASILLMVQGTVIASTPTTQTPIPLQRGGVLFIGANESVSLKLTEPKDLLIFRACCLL

Row | Structure (SMILES) | inhibition
1 | NC(N)=Nc1nc(C2COc3ccccc3O2)cs1 (stereo not given) | -4% (inactive)
2 | O=C(Cn1cc(C(F)(F)F)ccc1=O)N/N=C/c1ccc(F)cc1 | -3.8% (inactive)
3 | CC(=O)Oc1ccc2c(=O)c(N3C(=O)c4ccccc4C3=O)c(C)oc2c1C | 14.5% (inactive)
4 | CCOC(=O)C1C(c2ccc(O)c(OC)c2)NC(=S)NC1(O)C(F)(F)F (stereo not given) | -3% (inactive)
5 | Cc1ccccc1-n1nnnc1SCc1ncc(-c2ccccc2)o1 | 5.3% (inactive)
6 | O=C(O)CCC(=O)Nc1ccc(Cc2ccc(NC(=O)CCC(=O)O)c(O)c2)cc1O | -9.3% (inactive)
7 | CCN1C(=O)c2cccc3c(N)ccc1c23 | 64.7% (active)
8 | Cc1ccc(S(=O)(=O)/N=C2/C=C(Sc3ncn[nH]3)C(=O)c3ccccc32)c(C)c1 | 101% (active)
9 | Oc1ccc(/C=N/NC(=S)NCCN2CCOCC2)c(O)c1 | -8.8% (inactive)
10 | COc1ccc(C(=O)C[N+]2(C)CCOCC2)cc1 | 81.3% (active)
11 | CN(c1ccccc1)S(=O)(=O)c1cccc(C(=O)NNC(=O)c2ccccc2)c1 | 7.8% (inactive)
12 | COc1ccc(OC)c(N=C2C(=O)Nc3ccccc32)c1 | 16.4% (inactive)
13 | Cc1nc2ccccc2c(C)c1C(=O)c1ccccc1 | -1.1% (inactive)
14 | COc1ccc(Br)cc1-c1noc(-c2ccccc2)n1 | 11.5% (inactive)
15 | Cc1sc(NC(=O)COc2ccccc2)c(C#N)c1C | 58.3% (active)
16 | CCCSc1nnc2nc(C)cc(C)n12 | -2.6% (inactive)
17 | O=C(Nc1cc(N2CCOCC2)ncn1)c1ccc(F)cc1 | 5.3% (inactive)
18 | CC(C)(Cl)C1Cc2cc3ccc(=O)oc3cc2O1 (stereo not given) | 6.2% (inactive)
19 | CCn1c(COc2c(C)cccc2C)nnc1SCC(=O)N1CCN(c2ccccc2)CC1 | 8.2% (inactive)
20 | CCC(c1nnnn1Cc1cccs1)N1CCN(C2CCCC2)CC1 (stereo not given) | 0% (inactive)
21 | COc1ccc(N2CCC(CNC(=S)Nc3cccc(OC)c3)C2)cc1 (stereo not given) | 29.7% (inactive)
22 | Cc1cccc(CN2CCN(CC(=O)NCc3cccs3)C2=O)c1 | -8.2% (inactive)

Row | Structure (SMILES) | inhibition
23 | N#Cc1cccc(N=Cc2c(O)ccc3ccccc23)c1 | 39.3% (inactive)
24 | Cc1ccc(NC(=S)NNC(=O)Cn2nc(C(F)F)cc2C(F)F)cc1 | -10% (inactive)
25 | CCNc1nc(NCC)nc(N/N=C/c2ccc(Br)cc2)n1 | -0.7% (inactive)
26 | O=S1(=O)NC(=NCCc2ccccn2)c2ccccc21 | -7.8% (inactive)
27 | O=C(c1cnn2c(C(F)F)cc(C3CC3)nc12)N1CCOCC1 | 53.1% (active)
28 | O=C(COC(=O)/C=C/c1ccc([N+](=O)[O-])cc1)NC(c1ccccc1)c1ccccc1 | 13% (inactive)
29 | NS(=O)(=O)c1ccc(NCc2c(F)cccc2Cl)cc1 | -1.9% (inactive)
30 | Cc1ccc(OCC(O)Cn2c(=N)n(CCN3CCOCC3)c3ccccc32)cc1 (stereo not given) | -3.6% (inactive)
31 | O=C(NC1CCCCCC1)C(=S)N1CCOCC1 | 61.8% (active)
32 | O=C(Nc1ccc(Br)cc1)c1ccccc1CC[N+](=O)[O-] | 17.3% (inactive)
33 | CCOc1ccc(CNC(=O)CCCOc2cc(=O)n(C)c3ccccc23)cc1 | -6.3% (inactive)
34 | COC(=O)c1c(N2C(=O)CC(Sc3ccccc3C(=O)O)C2=O)sc(C)c1C (stereo not given) | -16.2% (inactive)
35 | CCN(CC)S(=O)(=O)c1cccc(C(=O)N/N=C/c2cc(OC)c(O)c(OC)c2)c1 | 19.2% (inactive)
36 | COc1ccccc1NS(=O)(=O)c1cc(NC(=O)Nc2ccc(Cl)cc2Cl)ccc1N1CCCCC1 | 2% (inactive)
37 | CCc1ccc(Nc2cc(C)nc3nc(C)nn23)cc1 | -5.4% (inactive)
38 | CCOc1ccccc1NC(=O)C1CCN(S(=O)(=O)c2c(C)noc2C)CC1 | 5.5% (inactive)
39 | COc1cccc(NC(=S)NNC(=O)CCn2cc([N+](=O)[O-])cn2)c1 | 9.6% (inactive)
40 | Cc1cc(Cl)ccc1N=c1ssnc1Cl | 52.8% (active)
41 | O=C(O)c1ccc2nc(-c3ccccc3)sc2c1 | -10.7% (inactive)
42 | Cc1nn(C)c(C(=O)N/N=C/c2ccc(C(F)(F)F)cc2)c1[N+](=O)[O-] | 1.6% (inactive)
43 | CC(C)c1ccc(C2CC(=O)N3CN(C)CSC3=C2C#N)cc1 (stereo not given) | 40.6% (inactive)
44 | CNC(=O)c1ccccc1F | 6.4% (inactive)

Row | Structure (SMILES) | inhibition
45 | Oc1oc(C=Nc2ccc(F)cc2F)c2ccccc12 | -80.8% (inactive)
46 | CCC(=O)c1c[nH]c(C(=O)NCCCn2ccnc2)c1 | 10.2% (inactive)
47 | NS(=O)(=O)c1ccc(NC(=S)NNC(=O)c2cccs2)cc1 | 63.3% (active)
48 | Cc1cccc(C)c1NC(=O)CSc1nnc([C@H](C)NC(=O)OC(C)(C)C)o1 | -1.6% (inactive)
49 | Nc1ccccc1N=c1ssnc1Cl | 61.4% (active)
50 | S=C(c1ccc(-c2ccccc2Cl)o1)N1CCCCC1 | 10.9% (inactive)
51 | CC(C)CC(C(=O)Nc1ccc2c(c1)OCCO2)N1C(=O)c2ccccc2C1=O (stereo not given) | -13.9% (inactive)
52 | COc1ccc(CC(=O)N2CCN(C(=O)Cc3ccc(OC)cc3)CC2)cc1 | 7.3% (inactive)
53 | Cc1ccc(NC(=O)CSc2nnc(C)c(=O)n2N)c(C)c1 | 76.6% (active)
54 | O=C(NCCN1CCCC1)c1ccc(Cn2c(=S)[nH]c3ccc(Br)cc3c2=O)cc1 | -24.9% (inactive)
55 | Cc1nnc(N/N=C/c2ccc(-c3ccccc3F)o2)n1N | -38.4% (inactive)
56 | CCOC(=O)CC(NC(=O)Cc1ccccc1)c1ccccc1Cl (stereo not given) | 13.1% (inactive)
57 | O=C1C2C3C=CC(CNS(=O)(=O)c4ccccc4[N+](=O)[O-])(O3)C2C(=O)N1c1ccccc1 (stereo not given) | -34.8% (inactive)
58 | CCCCCn1c(NC(=O)c2ccco2)c(S(=O)(=O)c2ccc(C)cc2)c2nc3ccccc3nc21 | 20% (inactive)
59 | CC(=O)NC1C(=O)N=C(SCC(=O)Nc2sc3c(c2C#N)CCCCCC3)NC1=O (stereo not given) | 66.1% (active)
60 | Nc1c(NC2CCCCC2)c2ccccc2oc1=O | 9.2% (inactive)
61 | CCOC(=O)C1C(=O)NC(SCC(=O)Nc2nccs2)=C(C#N)C1c1ccccc1OCC (stereo not given) | 54.2% (active)
62 | COC(=O)c1ccc(C(=O)OC)c(-n2c(=O)c3ccccc3c3ccccc3c2=O)c1 | 80.2% (active)
63 | O=[n+]1c2c(n([O-])c3cc(F)ccc31)CCCC2 | 5.7% (inactive)
64 | N#Cc1cc(N)ccc1Sc1ccccc1 | 4.7% (inactive)
65 | N#CC(c1cccc(Cl)c1)c1ncc(C(F)(F)F)cc1Cl (stereo not given) | 9.9% (inactive)
